From PubChem BioAssay
FBPA Giardia inh – qHTS Assay for Inhibitors of Fructose-1,6-bisphosphate Aldolase from Giardia Lamblia; A8B2U2; Potency, µM (series often up to 59.6 µM), usual class: inhibitors; purified Giardia FBPA; AID 2451, 2010; hit rate 0.71% among 290,000; note: nearly all actives have a fitted effect of over 55% in size
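40 nM FBPA preincubated 10 min at RT with compound (up to 57.5 uM final), then substrate plus GAPDH/TPI/NAD/arsenate coupling and diaphorase/resazurin added. Fluorescence read after 20 min at RT, 525/598 nm.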
Cruzain noTriton – qHTS Assay for Promiscuous and Specific Inhibitors of Cruzain (without detergent) | hit rate 2.3% among 200,000 | purified cruzain, Z-FR-AMC fluorescence, no detergent | Cruzipain (Trypanosoma cruzi), P25779 | Potency, µM, most hits filed as inhibitors; note: nearly all actives have a fitted effect of over 40% in size
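Detergent-free condition (0.00005% Triton X-100) in acetate buffer pH 5.5 with DTT. 1.5 nM enzyme and compound were pre-mixed 15 min, then 2 uM Z-FR-AMC substrate added; reaction progress from fluorescence change between first and third reads (60 s).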
Cruzain inh Det – qHTS Assay for Promiscuous and Specific Inhibitors of Cruzain (with detergent); Potency, µM, hits mostly inhibitors; purified cruzain, Z-FR-AMC fluorescence, 0.01% Triton; hit rate 0.43% among 200,000; Cruzipain (Trypanosoma cruzi), P25779; note: nearly all actives have a fitted effect of over 40% in size
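Cysteine protease activity tested under reducing, mildly acidic conditions (100 mM sodium acetate pH 5.5, 5 mM DTT) plus 0.01% Triton X-100. Cruzain 1.5 nM; substrate Z-FR-AMC 2 uM; 15 min compound preincubation at room temperature.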
A number is an active result; n = inactive; u = inconclusive; x = no result given. The full list was thinned out, with hits kept by preference. Calls come from the whole dose curve; as a rule, active = well fitted curve in the direction sought with a large enough effect; inconclusive = small, poorly fitted or top-dose-only effect, or another doubt; inactive = no such curve, though single readings can be large; an effect the other way counts as inactive or inconclusive.

SMILES | FBPA Giardia inh | Cruzain noTriton | Cruzain inh Det
Cc1ccc(S(=O)(=O)CC(=O)Nc2sc3c(c2C#N)CCCCC3)cc1 | x | n | n
COc1ccc(-c2cn(-c3ccc(C)cc3)c(S(=O)(=O)CC(=O)Nc3ccccc3)n2)cc1 | x | 20µM | n
CCc1ccc(NC(=O)C2CCN(S(=O)(=O)c3ccc4[nH]c5c(c4c3)CCCCC5)CC2)cc1 | x | 10µM | n
COc1cc(OC)c(N(C)C(=O)c2nn(C)c3c2CSc2ccccc2-3)cc1Cl | x | n | n
Cc1ccc(CNC(=O)c2cc3c(=O)n(C)c4ccccc4c3n2C)cc1 | n | u | n
